Results from PubChem BioAssay (NCI).
The panel holds about 79,000 compounds, 15% with a hit somewhere; the sample as a whole holds those more often. Values without a mark were called inactive. The source made the active and inactive calls. Rule as the data show it: active = growth inhibition above about 70%; inactive = the rest.

Columns and labels:
[1] = NCI Yeast Anticancer Drug Screen. Data for the rad50 strain (AID 155);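 also: 0% = growth of vehicle-only cultures of the same strain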; details: S. cerevisiae rad50 strain growth inhibition; at 50.0 µM; active compounds read high
How it was run: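 Cells are treated with compound, grown, and their growth is then scored against vehicle-only cultures of the same repair-deficient yeast strain.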

[2] = NCI Yeast Anticancer Drug Screen. Data for the mec2-1 strain (AID 157); details: S. cerevisiae mec2-1 strain, at 50.0 µM, active compounds read high
How it was run: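 mec2-1 yeast strain, carrying an alteration in DNA damage repair or cell cycle control, was exposed to compounds; growth inhibition was measured relative to vehicle-treated controls.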

[3] = NCI Yeast Anticancer Drug Screen. Data for the sgs1 mgt1 strain (AID 161);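 also: 0% = growth of cultures given vehicle only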; details: S. cerevisiae sgs1 mgt1 strain, at 50.0 µM, active compounds read high
How it was run: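 Yeast cells carrying a defined DNA-repair defect were exposed to test compounds. Growth inhibition was measured relative to vehicle-treated controls.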

[4] = NCI Yeast Anticancer Drug Screen. Data for the cln2 rad14 strain (AID 165);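 also: 0% = growth equal to vehicle treated cultures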; details: S. cerevisiae cln2 rad14 strain, at 50.0 µM, active compounds read high
How it was run: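 Yeast carrying cln2 and rad14 alterations (cell cycle control and DNA damage repair) were exposed to compounds. Growth inhibition was measured against vehicle-treated controls.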

[5] = NCI Yeast Anticancer Drug Screen. Data for the bub3 strain (AID 167); details: S. cerevisiae bub3 mutant strain, at 50.0 µM, active compounds read high
How it was run: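 Part of a panel of yeast mutants defective in DNA damage repair or cell cycle regulation. Each strain is grown with compound, and inhibition is calculated relative to solvent-treated cultures.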

[6] = NCI Yeast Anticancer Drug Screen. Data for the mlh1 rad18 strain (AID 175); details: S. cerevisiae mlh1 rad18 strain growth inhibition; at 50.0 µM; active compounds read high
How it was run: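 Growth inhibition of the yeast strain was measured after compound exposure and expressed relative to vehicle-treated controls. The strain carries defined defects in DNA damage repair.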

SMILES | growth inhibition [1] | growth inhibition [2] | growth inhibition [3] | growth inhibition [4] | growth inhibition [5] | growth inhibition [6]
CCOC(=O)NC(NC(=O)OCC)c1ccc(C(NC(=O)OCC)NC(=O)OCC)cc1 | 30.9% | 13.2% | 5.45% | 5% | 2.8% | 7.9%
O=C1CC(c2ccccc2)=NN1c1ccccc1 | -8.3% | -25.4% | -5.55% | 9.5% | -23.8% | 18.6%
Cc1[nH]c(=O)[nH]c(=O)c1C | 4.05% | -36.1% | 1.8% | 27.4% | -11.9% | 7.35%
COC(=O)C(N)Cc1ccc(OCc2ccccc2)cc1 (configuration not stated) | -0.8% | 5.2% | -2.25% | -4.25% | 24.4% | -5.35%
COc1cc(C)c(C#N)c(OC)n1 | 19.4% | -7.8% | 9.9% | 12.9% | 20.2% | 14.8%
CCCCCC[n+]1ccc(C(=O)c2ccccc2)cc1 | 34.9% | -5.8% | 19.9% | 7.9% | 0.45% | 32.6%
COC(CN(C)C(=S)Nc1cccc2ccccc12)OC | -31.9% | -74% | -23.6% | -11.7% | -6.2% | -30.9%
Nc1n[n+]([O-])c2cc([N+](=O)[O-])ccc2[n+]1[O-] | 85.1% (active) | 87.9% (active) | 84.7% (active) | 79.7% (active) | 75.9% (active) | 68%
COc1ccc(C(=O)CCc2cccc(NC(=O)CCCl)c2)cc1 | -17.6% | 6.2% | 6.45% | -9.1% | -6.85% | -11.8%
Nc1ccccc1N/N=C/c1ccccc1 | -4.3% | 15.3% | -15.4% | -37.5% | -15.3% | 5.25%
COc1ccc(CCO)cc1 | 0.55% | -36% | -15.9% | -10.2% | -31.1% | -33.2%
COc1ccc(/C=C/C(=O)C(C)(C)CN2CCCCC2)cc1 | 39.9% | 24.9% | 20.5% | 37.8% | 36.5% | 39.2%
COC(=O)C1C(O)CCC2CN3CCc4c([nH]c5cccc(OC)c45)C3CC21 (configuration not stated) | -3.7% | -14.8% | 14.3% | 7.85% | 2% | -78.7%
CS(=O)(=O)Nc1cccc(C(=O)O)c1 | 28.6% | -0.05% | 14.8% | -2.85% | -28.9% | -23%
COc1ccc(S(=O)(=O)c2ccc(F)cc2)cc1 | -22.1% | -14.2% | -3.65% | -5.8% | -12.7% | -21.4%
CC(=O)Nc1cscc1NC(C)=O | -3.8% | -10.7% | 6.05% | -0.2% | 16.9% | -9.5%
COc1ccccc1C1(CBr)OCCO1 | -6.15% | -7.7% | 6.55% | -5.4% | -3.85% | 9.4%
NC(=O)Nc1cccc(C(=O)O)c1C(=O)O | -29.4% | -13.2% | -18.1% | -33.6% | -13.1% | -28.4%
CN/N=C(\C(=O)Nc1ccc([N+](=O)[O-])cc1[N+](=O)[O-])C1NC(=O)NC1=O (configuration not stated) | 23.8% | 20.1% | 1.95% | 5.05% | 15.9% | -10.9%
CCOC(=N)CC(=O)Nc1ccccc1 | 4.45% | 1.1% | 1.65% | -1.6% | 3.6% | 2.35%
CC(=O)C(C(=O)C(=O)Nc1cc(Cl)c(Cl)cc1Cl)c1csc(N)n1 (configuration not stated) | -14.7% | -9.2% | -1.85% | 7% | -2.5% | -10.6%

SMILES | growth inhibition [1] | growth inhibition [2] | growth inhibition [3] | growth inhibition [4] | growth inhibition [5] | growth inhibition [6]
O=C(O)CCSSCCCS(=O)O | -26.6% | -3% | 36% | 18.9% | 0.45% | -2.2%
O=[N+]([O-])c1cc2ccccc2nc1-c1ccccc1 | 15.6% | 4.2% | -0.55% | 6.95% | 7.2% | 6.15%
FC(F)(F)c1cc(-c2ccc(C3Nc4ccccc4-n4cccc43)o2)cc(C(F)(F)F)c1 (configuration not stated) | 11.7% | -23.4% | 24.2% | 6.65% | 25.4% | 30.3%
CC1(C)C2CC=C(CCO)C1C2 (configuration not stated) | -2.85% | -5.8% | 2.05% | -20.6% | 0.05% | -21.4%
Cc1ccc2c(C)cc(=O)n(C)c2c1 | 4.7% | 11.2% | 9.6% | 4.9% | -0.25% | 15.1%
COc1cc(OC)c2cnc(Cl)cc2c1 | 15.4% | -9.1% | -5.35% | -41.4% | -2.85% | 6.6%
Cc1cc2ccccc2c2cc3ccccc3cc12 | -2.35% | -6.4% | 8.45% | 11.8% | -2.05% | 7.75%
Cc1c(O)nc(N)[nH]c1=O | 2.65% | -24% | -22.6% | 1.7% | -13.3% | -7.2%
CCN(CC)[Si](C)(C)C | -24.1% | -0.2% | -9.25% | -6.65% | -21.8% | -24.4%
Cc1cccc(C)c1/[N+]([O-])=C/c1cccc([N+](=O)[O-])c1 | -1.8% | -31.1% | -3.3% | -29.4% | 10% | -2.25%
O=C(O)C1Cc2c([nH]c3ccccc23)C(c2cccs2)N1 (configuration not stated) | 27.7% | 7.6% | 8.7% | 0.5% | -19.8% | 14.3%
Nc1ccc(C(=O)N/C(=C\c2cccc([N+](=O)[O-])c2)c2nc3ccc(Cl)cc3[nH]2)cc1 | -10.1% | -21.4% | -25.3% | -17.9% | 1% | -15.9%
CC1CCCC2(C)CCC(=O)C=C12 (configuration not stated) | -2% | 6.75% | -12.5% | -13.8% | -1.95% | -20.5%
O=c1[nH]nnc2cc(Cl)ccc12 | 0% | 6.15% | -4.65% | -12.2% | 2% | -1.3%
CCCCCCC(C)CC1=C(O)c2ccccc2C(=O)C1=O (configuration not stated) | -18.5% | 7.55% | -1.9% | -38.4% | 13.6% | 5.25%
O=C(O)CNC(=O)CNC(=O)CNC(=O)CNC(=O)CNC(=O)OCc1ccccc1 | 38.2% | -0.25% | 15.2% | 28.1% | -0.95% | 17.4%
Fc1ccc(F)c(C2SCc3nc4ccccc4n32)c1 (configuration not stated) | 19.4% | 19.1% | 33.1% | 25.1% | 16.6% | 24.6%
COc1ccc(OC)c2cc(C3(C)SCCCS3)ccc12 | -9% | 9.35% | 19.2% | 15.3% | 13.2% | -12.2%
CC1(C)CC2=C(Sc3ccccc3N2)C(=O)C1C(=O)C(=O)Nc1cc(Cl)ccc1Cl (configuration not stated) | -1.3% | -6.95% | -6.85% | -28.3% | -0.25% | -9.55%
Cc1cccc(C(C)(C)C)c1NC(=O)C(=O)Cc1nc2ccccc2s1 | -12.1% | 7.05% | 5.6% | -41.7% | 5.4% | 18.2%
CCCC(=O)c1c(C)cc(C)cc1C | -6.6% | -19.7% | -24.4% | 9.45% | -7.55% | 11.1%
